# From ChEMBL document CHEMBL4513216, “Probing the Open Global Health Chemical Diversity Library for Multistage-Active Starting Points for Next-Generation Antimalarials” (ACS Infect Dis, 2020)
# Among all 69,000 compounds or so, about 8,600 (12%) showed an effect of 50% or more. Only a selection was taken, and strong results are over-represented in it overall.
# Test system: Plasmodium berghei
# Experiment: Screen against P. berghei liver stage (PbLuc), transformed with Luciferase, at 10uM
# Format: functional, HepG2
# Details: tested at 10 uM
row,SMILES,INHIBITION [%]
1,Cc1cc(CN(C)C(=O)NC2CCN(Cc3ccccn3)CC2)no1,-26.6
2,CSc1nnc(C2CCN(C(=O)N3CCOCC3)CC2)n1C(C)C,40.85
3,c1cc(-c2nccn2CCc2nc3c(s2)CCC3)ccn1,11.6
4,CN(C)CCn1c2c(ccc1=O)CC(NCc1cnn(C)c1)CC2 (centres undefined),31.2
5,O=C1CC2(CCCCN2C(=O)c2ccncc2)CN1CC1CC1 (centres undefined),23.5
6,CC(NC(=O)N1CCC(CC(N)=O)CC1)c1csc2ccccc12 (centres undefined),27.7
7,Cc1ncsc1CN1C[C@H](C(=O)N2CCCO2)[C@@H]2CCO[C@@H]2C1,25.1
8,O=C(NCc1nnc2n1CCC2)NCC1(c2cccc(F)c2)CC1,-14.6
9,COC(=O)c1cccc(C(=O)N(C)Cc2ccsc2)c1,13.8
10,Cc1cccc(-c2nc(CN3CCc4cncnc4C3)no2)c1,-12.2
11,COc1cccc(CN(C)S(=O)(=O)N2CCOCC2)c1,34.7
12,O=C1CN(c2ccc(CNc3cncc(-n4cccn4)n3)cc2)CCN1,40.5
13,CS(=O)(=O)Cc1nc(CN2CCc3ccccc3CC2)cs1,56.5
14,O=C(Cc1ccc(F)cc1)NCCNc1cc(N2CCCC2)cnn1,34.6
15,O=C(Nc1ccccc1)c1cccc(S(=O)(=O)NC[C@@H]2C[C@H](F)CN2)c1,60.2
16,O=C(CSc1nc2n[nH]cc2c(=O)n1-c1ccccc1)N1CCOCC1,13.9
17,CCC(C)(C)N(C)CCOc1cccc(S(C)(=O)=O)c1,23.2
18,COC(=O)c1cccc(S(=O)(=O)NC(=O)COC2CCCC2)c1,15.5
19,CN(CCNC(=O)Nc1cnn(C)c1)Cc1ccc(F)cc1,49.3
20,O=C(NC[C@]1(O)CCN(Cc2ccsc2)C[C@H]1O)c1c[nH]cn1,-0.275
21,Cc1ccc(-c2cc(N)c(=O)n(C(C)C(N)=O)n2)o1 (centres undefined),-6.88
22,Cc1cccc(NC(=O)N2CCC(CO)(Nc3ccccc3)CC2)c1,-15.96
23,COc1nc2c(cc1C(=O)N1CCCOC(Cn3cccn3)C1)CCC2 (centres undefined),59.1
24,O=C(NCc1cccc(F)c1)NCC(O)c1cccc(F)c1 (centres undefined),-21.5
25,Cc1cc(C)n(C2CN(CCC(=O)NCCc3ccccc3)C2)n1,36.3
26,c1cc2c(cc1OC[C@@H]1CCCN3CCCC[C@H]13)OCCO2,28.4
27,COc1ncc(NCc2ccc(Cl)c(Cl)c2)cc1C(N)=O,71.8

row,SMILES,INHIBITION [%]
1,O=C(c1cc(C2CCCC2)no1)N1CCCCC1,-12.5
2,O=C(c1ccccc1F)N1CC2(CCNCC2)c2cc(Cl)ccc21,-27
3,CCOCC1CC2(CCN(C(=O)c3cscn3)CC2)CO1 (centres undefined),9.63
4,c1nc(N2CCCC(Cn3cncn3)C2)c2ccsc2n1 (centres undefined),-17.3
5,O=C([C@@H]1C[C@@H]2CCN(C3CCOCC3)C[C@H]2O1)N1CCCC1,-9.26
6,O=C(CN1CCCC1Cn1cncn1)Nc1cccnc1 (centres undefined),-9.86
7,COc1cc(CNCc2ccc(-n3nc(C)cc3C)nc2)cc(OC)c1,-10.193
8,COc1c(C)cnc(CN2CCCCC2CCN2CCOCC2)c1C (centres undefined),56.1
9,O=C1CCC2(CCC(NC3CCOC3)CC2)N1Cc1ccncc1 (centres undefined),3.81
10,N#Cc1cc(F)ccc1CN1CCCC1Cn1cccn1 (centres undefined),66.7
11,O=C(NCC(=O)N1CCc2ccccc2C1)c1ccoc1,26.3
12,O=C(NCCC1CN(Cc2c[nH]cn2)CCO1)Nc1ccccc1 (centres undefined),1.79
13,Cn1nccc1CNC(=O)Cn1nc(C(F)(F)F)cc1C1CC1,1.11
14,Cn1ccnc1SCCNc1nccc(C(F)(F)F)n1,-1.16
15,O=C(Cn1nc(Br)nc1Br)N1CCOCC1,15.5
16,OC1(CNCCc2nc3c(s2)CCCC3)CNCCOC1 (centres undefined),-12.1
17,Cn1cc(N)c(-c2nnc3n2CCCC3)n1,42.6
18,CCOCCNC(=O)c1cccc(S(=O)(=O)NC[C@@H]2C[C@H](F)CN2)c1,-3.87
19,CCCNC(=O)c1ccc(S(=O)(=O)NCC2(COC)CCCC2)cc1,89.7
20,CC(=O)N1CCC2(C1)c1ccccc1S(=O)(=O)N2C (centres undefined),50.4
21,CN(C)C(=O)CN1CCO[C@H]2CN(Cc3ccoc3)C[C@H]21,31.2
22,Cc1nc(C)c(C(=O)Nc2ccc(-c3nnc(N(C)C)o3)cc2)o1,6.02
23,CCc1ncc2c(n1)CN(c1nnc(C)c(C)c1C#N)CC2,-28.7
24,O=C(Nc1cccc(CNCc2cccnc2)c1)C1CCCC1,39.65
25,CCn1c(Cn2cncn2)nnc1C1CCN(C2CCOCC2)CC1,15.7
26,Cc1cc(Cc2ccccc2C)cc(C2CCCNC2)n1 (centres undefined),-11.4
27,O=C(NCc1ccccn1)C1CN(c2nc3ccccc3s2)CCN1 (centres undefined),58.2
